This is one part of the list. A number with no mark means an inactive call. The source made the active and inactive calls. No stated cut-off is given here; in the data, active means activation above about 18%; inactive means the rest.
What follows are compounds tested against Mu-type opioid receptor (Homo sapiens) + Delta-type opioid receptor (Homo sapiens) (UniProt P35372+P41143) (assay: OPRM1-OPRD1 heterodimer formation agonism – cell-based, luminescence, confirmation (AID 504904;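 further: 0% = vehicle-treated cells and 100% = reference agonist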)). Settings: cells, MOR-DOR heterodimerization, luminescence complementation; at 9.3 µM; hits give high values.
Sequence of Mu-type opioid receptor (Homo sapiens) + Delta-type opioid receptor (Homo sapiens) (P35372 whole entry, looked up): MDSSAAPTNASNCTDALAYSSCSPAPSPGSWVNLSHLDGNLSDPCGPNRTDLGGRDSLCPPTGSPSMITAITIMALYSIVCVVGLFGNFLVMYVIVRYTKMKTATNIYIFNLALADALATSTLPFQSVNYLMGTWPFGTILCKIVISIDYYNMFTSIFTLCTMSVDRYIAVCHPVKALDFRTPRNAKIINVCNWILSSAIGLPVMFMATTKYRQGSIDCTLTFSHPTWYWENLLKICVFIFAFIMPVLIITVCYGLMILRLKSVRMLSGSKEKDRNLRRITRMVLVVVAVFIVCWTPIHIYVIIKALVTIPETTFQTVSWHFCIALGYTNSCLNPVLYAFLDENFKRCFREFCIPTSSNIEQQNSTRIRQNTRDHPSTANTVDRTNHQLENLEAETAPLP
Sequence of Mu-type opioid receptor (Homo sapiens) + Delta-type opioid receptor (Homo sapiens) (P41143 whole entry, looked up): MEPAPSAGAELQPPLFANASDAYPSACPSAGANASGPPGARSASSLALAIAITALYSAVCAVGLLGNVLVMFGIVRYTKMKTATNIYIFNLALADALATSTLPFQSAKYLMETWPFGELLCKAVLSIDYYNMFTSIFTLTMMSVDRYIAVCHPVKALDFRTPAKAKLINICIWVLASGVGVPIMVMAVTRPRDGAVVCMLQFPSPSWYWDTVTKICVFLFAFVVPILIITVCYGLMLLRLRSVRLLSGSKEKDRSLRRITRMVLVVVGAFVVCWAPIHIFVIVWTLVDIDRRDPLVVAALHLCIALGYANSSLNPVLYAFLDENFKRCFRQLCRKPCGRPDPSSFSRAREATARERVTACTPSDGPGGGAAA

Row | Compound | activation
1 | CCOC(=O)C1(CCc2ccccc2)CCN(Cc2ccco2)CC1 | 41.4% (active)
2 | C[C@]12CC[C@H](O)C[C@H]1CC[C@@H]1C2CC[C@]2(C)[C@@H](C3=CC(=O)OC3)[C@@H](O)C[C@]12O (some centres undefined) | -3.86%
3 | COC1C(O)C(C)OC(OC2CCC3(C=O)C(CCC4C3CCC3(C)C(C5=CC(=O)OC5)CCC43O)C2)C1O (centres undefined) | 51.8% (active)
4 | CCC1(C)CC(CCNCc2ccc(N(C)C)cc2)(c2ccc(F)cc2)CCO1 (centres undefined) | 137% (active)
